40 molecules from PubChem BioAssay (NCATS) can be followed below.

Records with an inconclusive call do not appear. Activity calls are given as the source filed them. Calls come from the whole dose curve; as a rule, active = well fitted cell-killing curve with a large enough effect; inconclusive = small, poorly fitted or top-dose-only effect; inactive = flat fitted curve, though single readings scatter. Residues, ends and D or L forms follow the SMILES beside them. *: point of attachment. Cbz = O=C(OCc1ccccc1)*
Potency is the fitted concentration of half-maximal effect.

The nature of this assay: qHTS of pediatric cancer cell lines to identify multiple opportunities for drug repurposing: Primary screen for U-2 OS cells (AID 1347096). Note: nearly all actives have a fitted effect of over 50% in size. Particulars: U-2 OS viability, CellTiter-Glo luminescence, 48 h; series mostly up to 46 µM; activity change, negative = cytotoxic: at the top concentration. The text has this:
Drug repurposing or repositioning has been offered as a strategy for drug development in oncology programs. This approach has special potential for childhood cancers and other rare or orphan diseases, where the expected return on new drug development has been a disincentive to pharmaceuticals.
In this project we exploit the poly-pharmacology of drugs to discover new indications via phenotypic screening of a panel of 19 well-characterized cell lines derived from solid tumors seen in children and adolescents. The goal is to identify approved drugs with previously unrecognized anticancer properties that has the potential to reveal new mechanisms and biological processes involved in carcinogenesis or drug resistance. We employed a titration-based paradigm (quantitative high-throughput screening or qHTS), where all compounds were tested at multiple concentrations for their effect on cell viability. Concentration-response curves (CRCs) were derived directly from the primary screen, and both potency and efficacy values were used to identify compounds with robust bioactivity profiles. We screened the NIH Chemical Genomics Center (NCGC) Pharmaceutical Collection (NPC) and Mechanism Interrogation Plate (MIPE) small molecule collections of approved and investigational compounds against these cell lines; and measured metabolically active cells after 48 hours of compound treatment as a proxy for cell viability.
Assay Submitter: Nathalia J. Martinez, National Center for Advancing Translational Sciences, National Institutes of Health, Rockville, MD, USA; email: natalia.martinez@nih.gov
[1] Shen, M et al. Quantitative high-throughput phenotypic screening of pediatric cancer cell lines identifies multiple opportunities for drug repurposing. Oncotarget 2017 Dec 19;9(4):4758-4772. PMID 29435139.
The cells were obtained from University of North Carolina (UNC), Pediatric Preclinical Testing Program (PPT), and Coriell Institute (CI).
qHTS cell viability assay:
Cells were assayed in growth media at a density of 500-1,000 cells/well. Five microliters of cells were dispensed into 1,536-well, white, solid-bottom, TC-treated plates (Greiner Bio One) using a multidrop dispenser and incubated at 37 degrees C, 5% CO2, under a humidified atmosphere for 5 hours. Twenty-three nanoliters of compounds and controls (neutral control DMSO or positive control bortezomib at final concentration of 2.3 µM) were subsequently transferred by Kalypsys pintool. For primary screens, the MIPE collection was tested at 11-point dilutions (final concentrations range from 0.78 nM to 46 µM) and the NPC collection at 8-point dilutions (final concentrations range from 0.59 nM to 46 µM). Compounds tested in follow-up screens were assayed at 11-point dilutions. Cells were incubated for 48 hours, followed by addition of 3 µL of CellTiter-Glo (Promega). After a 15 min incubation at room temperature, samples were analyzed for luminescence intensity using a ViewLux High-throughput CCD imager equipped with clear filters.
(In general: Quantitative high-throughput screening tests each substance at several concentrations.)
`O=C(O)CCCCCC(=O)NN=C1CCCC1`: the “activity change, negative = cytotoxic” value was 6.99% (inactive).
On the same count and under the same terms, for `CN1[C@H]2CC(OC(=O)[C@@H](CO)c3ccccc3)C[C@H]1[C@H]1O[C@H]12` (stereo not given in full) the value was 22% [at 16.1 µM] (inactive); for `O=C(Nc1ccc(Oc2ccnc3[nH]ccc23)c(F)c1)c1cccn(-c2ccc(F)cc2)c1=O`, 4.45% (inactive).
Turning to `C[C@H](NC(=O)[C@@H](O)c1cc(F)cc(F)c1)C(=O)N[C@@H]1C(=O)N(C)c2ccccc2-c2ccccc21`, the “activity change, negative = cytotoxic” value was -3.99% (inactive).
Turning to `O=C1CSC(=O)N1C(CCc1ccncc1)COc1ccc(-c2cccc([N+](=O)[O-])c2)cc1` (stereo not given), the “activity change, negative = cytotoxic” value is 4.9% (inactive).
The same measure, in the same setting: for `Cc1coc2c1C(=O)C(=O)c1c-2ccc2c(C)cccc12` the value was 7.03% (inactive).
In the case of `CCN(CC)Cc1ccc2cc(COC(=O)Nc3ccc(C(=O)NO)cc3)ccc2c1`, the Potency is 3.72 µM (active).
For the molecule `C[C@@H]1C(=O)O[C@H]2CC34[C@H]5C[C@@H](C(C)(C)C)C36[C@H](OC(=O)[C@@H]6O)O[C@@]4(C(=O)O5)[C@]21O` (stereo not given in full), the “activity change, negative = cytotoxic” value is 5.74% (inactive).
In the case of `C[C@H](NCc1ccc(OCc2cccc(F)c2)cc1)C(N)=O`, the Potency is 18.7 µM (active).
Turning to `CC(=O)OCC(=O)[C@@]12N=C(C)O[C@H]1C[C@H]1[C@@H]3CCC4=CC(=O)C=C[C@]4(C)[C@@H]3[C@@H](O)C[C@@]12C`, the “activity change, negative = cytotoxic” value was 4.91% (inactive).
Still for that read-out and setting: the figure for `O=C(C[C@@H]1CC=CCCC(=O)O[C@H](c2ccccc2)CNC1=O)NCc1ccc(Cl)cc1` is 3.74% (inactive); for `C=C1C[C@@]2(O)O[C@@]3(C[C@H]2C(C)C)[C@H](C)CC[C@H]13` it is 11.3% (inactive); for `C=C[C@@H]1CN2CCC1C[C@H]2[C@H](O)c1ccnc2ccc(OC)cc12` (stereo not given in full) it is -12.3% (inactive).
As for `C#CCC(Cc1cnc2nc(N)nc(N)c2n1)c1ccc(C(=O)N[C@@H](CCC(=O)O)C(=O)O)cc1` (stereo not given in full), the “activity change, negative = cytotoxic” value is 10% (inactive).
Same read-out and setting: for `CN1C(C(=O)Nc2ccccn2)=C(O)c2sc(Cl)cc2S1(=O)=O` the value was -8% (inactive); for `COC(=O)[C@@H]1[C@H]2C[C@@H]3c4[nH]c5ccccc5c4CCN3C[C@@H]2CC[C@@H]1O`, 13.4% (inactive).
In the case of `COc1ccc(Nc2cc(-c3cnc(N)nc3)nc(N3CCOCC3)n2)cn1`, the Potency is 14.8 µM (active).
Take `Cn1cc(C[C@@H](N)C(=O)O)c2ccccc21`: the “activity change, negative = cytotoxic” value is 1.2% [at 16.1 µM] (inactive).
Same read-out and setting: the figure for `O=C(C=CC=Cc1ccc2c(c1)OCO2)N1CCCCC1` is -0.927% (inactive); for `CC(C)(C)[N+]([O-])=Cc1ccc(S(=O)(=O)O)cc1S(=O)(=O)O` it is 9.64% (inactive).
Same read-out and setting: for `CCC(C=C[C@@H]1OC(=O)C=C[C@H]1C)=C[C@H](C)CC=CC(C)=C[C@@H](C)C(=O)[C@@H](C)[C@H](O)[C@@H](C)CC(C)=CC(=O)O` the value was 13.2% [at 1.86 µM] (inactive).
Take `CC(C)C[C@@H](C=O)NC(=O)[C@H](CC(C)C)NC(=O)[C@H](CC(C)C)NC(=O)OCc1ccccc1` (Cbz-Leu-Leu-Leu-aldehyde): the Potency is 0.935 µM (active).
Take `N=c1ccn2c(n1)O[C@H]1[C@@H](O)[C@@H](CO)O[C@H]12`: the “activity change, negative = cytotoxic” value was 13.2% (inactive).
In the case of `O=C(NNC(=O)c1ccc(CNS(=O)(=O)c2ccc(F)c(Cl)c2)cc1)c1ccccc1`, the “activity change, negative = cytotoxic” value was 13.5% (inactive).
In the case of `N#CNC(=NCCCCCCOc1ccc(Cl)cc1)Nc1ccncc1`, the Potency is 0.0187 µM (active).
Still for that read-out and setting: the figure for `COc1cc(O)c2c(c1)C1OC1C[C@H](O)[C@H](O)C(=O)C=CC[C@H](C)OC2=O` (stereo not given in full) is 18.7 µM (active).
With `CC1(C)CC(O)CC(C)(C)N1[O]`, the “activity change, negative = cytotoxic” value is 9.52% (inactive).
Take `CN1CCc2c(c3ccccc3n2Cc2ccc(C(=O)NO)cc2)C1`: the Potency is 23.5 µM (active).
With `COc1cc([C@@H]2c3cc4c(cc3[C@@H](O[C@@H]3O[C@@H]5CO[C@@H](c6cccs6)O[C@@H]5[C@H](O)[C@@H]3O)[C@H]3COC(=O)[C@H]23)OCO4)cc(OC)c1O`, the Potency was 3.72 µM (active).
With `C=Cc1c(C)c2cc3nc(cc4[nH]c(cc5nc(cc1[nH]2)C(C)=C5CCC(=O)O)c(CCC(=O)OC)c4C)[C@@]1(C)C3=CC=C(C(=O)OC)[C@H]1C(=O)OC`, the Potency is 0.372 µM (active).
As to `COc1cccc2c1C(=O)c1c(O)c3c(c(O)c1C2=O)C[C@@](O)(C(C)=O)C[C@H]3O[C@H]1C[C@H](N)[C@H](O)[C@H](C)O1`, the Potency was 0.118 µM (active).
Regarding `O=C(CN1C(=O)C2(CCCC2)NC[C@H]1c1cc(F)cc(F)c1)Nc1ccc2c(c1)C[C@@]1(C2)C(=O)Nc2ncccc21`, the “activity change, negative = cytotoxic” value was 14.6% (inactive).
The same measure, in the same setting: the figure for `C[C@@H]1CC[C@@]2(OC1)OC1CC3C4CC=C5CC(O)CCC5(C)C4CCC3(C)C1[C@@H]2C` (stereo not given in full) is 14.3% (inactive).
The same measure, in the same setting: the figure for `Nc1ccn(C2CO[C@H](CO)O2)c(=O)n1` (stereo not given in full) is 10% (inactive).
Take `NC1=N[C@H]2[C@H](CS[C@H]2CCCCC(=O)O)N1`: the “activity change, negative = cytotoxic” value is 14.4% [at 16.1 µM] (inactive).
With `O=C1NC(=O)C(=Cc2ccc3nccc(-c4ccncc4)c3c2)S1`, the Potency was 1.87 µM (active).
Same read-out and setting: for `Nc1nc(N)c2nc(-c3cccc(O)c3)c(-c3cccc(O)c3)nc2n1` the value was 23.5 µM (active).
Regarding `Cc1cncc2cccc(S(=O)(=O)N3CCCN(C(=O)CN)C[C@@H]3C)c12`, the “activity change, negative = cytotoxic” value was -10.9% (inactive).
Take `c1cc(N[C@@H]2CCNC2)nc(-c2cnc3ccc(-c4cn[nH]c4)cn23)c1`: the “activity change, negative = cytotoxic” value is -11.2% (inactive).
Still for that read-out and setting: for `Cc1ccccc1C(=O)Nc1ccc(C(=O)N2CCCC(O)c3cc(Cl)ccc32)c(C)c1` (stereo not given) the value was -24.5% (inactive).
